“And” between values parts separate entries of the source, which are not always exact repeats. Equal values may be shown once. Inconclusive results are not listed. Unmarked numbers belong to inactive results. The source made the active and inactive calls. Calls come from the whole dose curve; as a rule, active = well fitted curve in the direction sought with a large enough effect; inconclusive = small, poorly fitted or top-dose-only effect, or another doubt; inactive = no such curve, though single readings can be large; an effect the other way counts as inactive or inconclusive.

Assay [1] is described as follows: Viability qHTS for spleen associated tyrosine kinase inhibitor (SYKi) naive MV4-11 cells (AID 1963823). Note: nearly all actives have a fitted effect of over 40% in size. The procedure, abridged: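 Luminescence from CellTiter-Glo, developed 10 min at room temperature, gave viability of MV4-11 cells never exposed to SYK inhibitor. Cells (500/well) had been incubated with compounds for 72 hr under standard culture conditions.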
(In general: Quantitative high-throughput screening tests each substance at several concentrations.)

The nature of assay [2]: Viability qHTS for spleen associated tyrosine kinase inhibitor (SYKi) drug resistant MV4-11 cells (AID 1963824). Note: nearly all actives have a fitted effect of over 35% in size. The procedure, abridged: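 CellTiter-Glo luminescence, read 10 min after reagent addition, reports viability after a 72 hr compound exposure. Cells are an MV4-11 line made resistant to SYK inhibition, seeded at 500 per well onto compound-containing plates.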
Assay [3] is described as follows: Cellular viability qHTS for adrenocortical cancer (ACC) cell line SW-13 (AID 1963989).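 For activity (max response): cells grown in serum-free medium with ITS supplement; % is set by controls: 0 for no effect and ±100 for the full control effect.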 Note: nearly all actives have a fitted effect of over 65% in size. The conditions noted are these: SW-13 ACC cells viability, CellTiter-Glo, 48 h; activity (max response): active compounds read low. The procedure, abridged:
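Viability was read as CellTiter-Glo luminescence after 48 h compound treatment (up to 46 uM final) of SW-13 cells grown serum-free; titration curves were fit with a four-parameter logistic model to give IC50 and efficacy.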

Assay [4] is described as follows: Cellular viability qHTS for adrenocortical cancer (ACC) cell line NCI-H295R (AID 1963990). Note: nearly all actives have a fitted effect of over 60% in size. The procedure, abridged:
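CellTiter-Glo ATP luminescence, read 48 h after compound addition, measured viability of NCI-H295R adrenocortical cells grown serum-free with ITS. Final concentrations spanned up to 46 uM. Data normalized to DMSO and doxorubicin, fitted for IC50 and maximal response.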
Potency is the fitted concentration of half-maximal effect.

In the case of `O=c1c(-c2ccc(O)cc2)coc2c([C@@H]3O[C@H](CO)[C@@H](O)[C@H](O)[C@H]3O)c(O)ccc12`, the Potency result in assay [1], in assay [2] and in assay [4] was “inactive” in each case. The activity (max response) in assay [3] was 3.16%.
Take `c1ccc2sc(SN3CCOCC3)nc2c1`: the Potency entry in assay [1], in assay [2] and in assay [4] was “inactive” throughout. The activity (max response) in assay [3] is 3.28%.
`Nc1ncnc2c1ncn2[C@@H]1O[C@H](CO)C[C@H]1O`: the Potency entry in assay [1] and in assay [2] was “inactive” each time. Moreover, in assay [3], the activity (max response) is -9.5%. In addition, the Potency in assay [4] is 15.8 µM (active).
As to `Cc1cc(C(C#N)c2ccc(Cl)cc2)c(Cl)cc1NC(=O)c1cc(I)cc(I)c1O` (configuration not stated), the Potency in assay [1] was 18800 nM (active); in assay [2] it was 18.8 µM (active) and 23.1 µM (active); in assay [3], 4.11 µM (active); in assay [4], 3.66 µM (active).
Turning to `c1ccc2sc(SSc3nc4ccccc4s3)nc2c1`, the Potency entry in assay [1], in assay [2] and in assay [4] was “inactive” in each case. For the same compound, in assay [3], the activity (max response) was -16.2%.
Take `COc1ccc(-c2oc3ncnc(N)c3c2-c2ccc(NC(=O)Nc3cc(C(F)(F)F)ccc3F)cc2)cc1`: the Potency in assay [1] is 41.1 nM (active) and 66.1 nM (active); in assay [2], 103 nM (active) and 166 nM (active). Moreover, the activity (max response) in assay [3] is 0.756%. The Potency entry in assay [4] is “inactive”.
For the compound `COc1c(Nc2ncc(Cl)c(N[C@H]3[C@H](C(N)=O)[C@@H]4C=C[C@@H]3C4)n2)ccc2c1CCC(N1CCOCC1)CC2` (some centres not stated), the Potency in assay [1] is 130 nM (active); in assay [2], 0.366 µM (active); in assay [3], 15.8 µM (active); in assay [4], 7.94 µM (active).
For the compound `CCCCCCCCCCCCCCCC(=O)NCCO`, the Potency entry in assay [1], in assay [2] and in assay [4] was “inactive” in each case. For the same compound, in assay [3], the activity (max response) is 3.88%.
Turning to `C[C@@H](C(=O)Nc1ccc(Cl)cc1)C1CCC(c2ccnc3ccc(F)cc23)CC1` (some centres not stated), the Potency in assay [1] was 18600 nM (active); in assay [2], 14.8 µM (active); in assay [3], 25.1 µM (active); in assay [4], 25.1 µM (active).
Regarding `CC(=O)Nc1ccc(O)cc1`, the Potency entry in assay [1], in assay [2] and in assay [4] was “inactive” throughout. Besides, the activity (max response) in assay [3] was -6.94% and -15.1%.
`c1cc(-c2cnn3cc(-c4ccc(N5CCNCC5)cc4)cnc23)c2cccnc2c1`: the Potency was 662 nM (active) in assay [1], 0.92 µM (active) in assay [2], 22.4 µM (active) in assay [3] and 6.31 µM (active) in assay [4].
With `COc1ccc(S(=O)(=O)Nc2nnc(CC(C)C)s2)cc1`, the Potency result in assay [1], in assay [2] and in assay [4] was “inactive” in each case. The activity (max response) in assay [3] was -5.12%.
For `Cn1c(NC[C@@H](N)Cc2ccccc2)nc(-c2ccncc2)c(-c2ccc3ccccc3c2)c1=O`, the Potency is 7420 nM (active) in assay [1], 6.61 µM (active) in assay [2], 28.2 µM (active) in assay [3] and 31.6 µM (active) in assay [4].
For the compound `O=C(OCCN1CCOCC1)c1cccnc1Nc1cccc(C(F)(F)F)c1`, the Potency result in assay [1], in assay [2] and in assay [4] was “inactive” each time. For the same compound, the activity (max response) in assay [3] is -11.8%.
As for `C=CCNC1=C2C[C@@H](C)C[C@H](OC)[C@H](O)[C@@H](C)/C=C(\C)[C@H](OC(N)=O)[C@@H](OC)/C=C\C=C(/C)C(=O)NC(=CC1=O)C2=O`, the Potency in assay [1] is 590 nM (active); in assay [2], 1.66 µM (active); in assay [3] it was 3.55 µM (active); in assay [4] it was 10 µM (active).
As to `CCO[C@@H]1OC(=O)C[C@@H]1NC(=O)[C@@H]1CCCN2C(=O)CC[C@H](NC(=O)c3nccc4ccccc34)C(=O)N12`, the Potency result in assay [1], in assay [2] and in assay [4] was “inactive” each time. Moreover, the activity (max response) in assay [3] is -8.71%.
On to `Cc1c(NC(=O)OCC2COCCN2)cn2ncnc(Nc3ccc4c(cnn4Cc4cccc(F)c4)c3)c12` (configuration not stated), for which the Potency was 4.61 µM (active) and 16.6 µM (active) in assay [1]; 5.8 µM (active) and 16.6 µM (active) in assay [2]; 22.4 µM (active) in assay [3]; 31.6 µM (active) in assay [4].
Turning to `Cc1cccn2c(=O)c(-c3nnn[nH]3)cnc12`, the Potency result in assay [1], in assay [2] and in assay [4] was “inactive” each time. For the same compound, the activity (max response) in assay [3] is -1.53%.
Consider `COc1cc(OC)c(/C=C/S(=O)(=O)Cc2ccc(OC)c(OP(=O)(O)O)c2)c(OC)c1`, for which the Potency in assay [1] is 11.8 nM (active); in assay [2] it was 0.0148 µM (active); in assay [3] it was 0.0398 µM (active); in assay [4], 0.0282 µM (active).
Consider `CC(=O)O/N=C1\C(=O)N(Cc2cc(Cl)ccc2Cl)c2ccc(Cl)cc21`, for which the values for the Potency in assay [1], in assay [2] and in assay [4] were 5900 nM (active), 8.33 µM (active) and 0.562 µM (active), respectively. For the same compound, the activity (max response) in assay [3] was -2.12%.
In the same order, the values of `O=C(O)c1cc(O)c(O)c(O)c1` are “inactive”, 13.3 µM (active), “inactive” and -1.2%.
Regarding `CCC(=C/[C@H](C)C/C=C/C(C)=C/[C@@H](C)C(=O)[C@@H](C)[C@H](O)[C@@H](C)C/C(C)=C/C(=O)O)/C=C/[C@@H]1OC(=O)C=C[C@@H]1C`, the Potency is 1.9 nM (active) in assay [1], 0.0021 µM (active) in assay [2], 0.0251 µM (active) in assay [3] and 0.01 µM (active) in assay [4].
For `CC(C)=CCC[C@](C)(O[C@@H]1O[C@H](CO[C@@H]2O[C@H](CO)[C@@H](O)[C@H](O)[C@H]2O)[C@@H](O)[C@H](O)[C@H]1O)[C@H]1CC[C@]2(C)[C@@H]1[C@H](O)C[C@@H]1[C@@]3(C)CC[C@H](O[C@@H]4O[C@H](CO)[C@@H](O)[C@H](O)[C@H]4O[C@@H]4O[C@H](CO)[C@@H](O)[C@H](O)[C@H]4O)C(C)(C)[C@@H]3CC[C@]12C`, the Potency result in assay [1], in assay [2] and in assay [4] was “inactive” each time. The activity (max response) in assay [3] was -6.63%.

The values above are taken from PubChem BioAssay (NCATS).
